Three molecules from PubChem BioAssay (NCI) can be followed below.

The structures appear in SMILES notation. This is part of a sample that, as a whole, favours compounds with a hit. Of some 83,000 tested, about 20% had one in any assay.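 Negative percent growth values reflect cell death: -40 means 40% of the cells present at the start died, and -100 means all died.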 Values without a mark were called inactive. Active and inactive are the calls of the source. How the source made its calls: active means growth percent below 10; inactive means the rest.

The subject of this experiment is HL-60(TB) leukemia. Description: NCI-60 one-dose screen, 48 h (100 = growth as untreated, 0 = no growth, -100 = all killed). Particulars: 10 µM unless noted.
For `COc1ccc(C(=O)/C=C/c2cc(-c3cc(OC)c(OC)c(OC)c3)n[nH]2)cc1OC`, the growth is 3.15% (active). For `Cc1ccc(-c2nc(SCC(=O)N3CCN(c4cc5c(cc4F)c(=O)c(C(=O)O)cn5C4CC4)CC3)nc(Cl)c2C#N)cc1`, the growth is 101%. To `CCCCCCCC/C=C\CCCCCCCCOc1cccc(CC(=O)NCC[N+]2(C)CCOCC2)c1` belongs 67.6%.
